Screening data (PubChem)
A selection: hits, their analogues and other compounds. The true share with any hit is near 3.3%.
VACV mCherry inh: qHTS for Stage-Specific Inhibitors of Vaccinia Orthopoxvirus: mCherry Reporter Primary qHTS. Vaccinia virus mCherry reporter infection, fluorescence. Potency, µM (titrated, usually from 36.5 µM), most hits filed as inhibitors. 310,000 compounds, 0.63% hits. AID 720579, 2013; calls by dose curve; tested in A549 cells; note: nearly all actives have a fitted effect of over 35% in size
VACV Venus inh: qHTS for Stage-Specific Inhibitors of Vaccinia Orthopoxvirus: Venus Reporter Primary qHTS. Vaccinia virus Venus reporter expression, fluorescence. Potency, µM (top dose mostly 36.5 µM), actives largely listed as inhibitors. 330,000 compounds, 0.46% hits; calls by dose curve; tested in A549 cells; note: nearly all actives have a fitted effect of over 30% in size
HCV inh: qHTS Assay for Inhibitors of Hepatitis C Virus (HCV); Huh7.5.1 HCVcc-Cre infection, luciferase reporter, 44 h; Potency, µM (highest dose often 41.8 µM), actives largely listed as inhibitors; AID 651820, 2012; 340,000 compounds, 3.4% hits; active = well fitted inhibition curve with a large enough effect; inconclusive = small, poorly fitted or top-dose-only effect, or another doubt; inactive = no such curve, though single readings can be large or run the other way
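Luciferase read-out (15 sec integration) after a 15 min room-temperature substrate step quantifies HCVcc-Cre infection. Cells, 1,000 per well, had compound added 4 h post-plating, then virus at ~0.5 moi, and were cultured 44 h.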
A number is an active result; [ ] = remark or other dose.

For Cn1c(NCCCN2CCOCC2)nc2c1c(=O)n(Cc1ccc(Cl)cc1Cl)c(=O)n2C the results were HCV inh 11µM.
c1ccc2c(c1)ccn2-n1ccc2ccccc21 was read as VACV mCherry inh inconclusive and VACV Venus inh inactive.
Screening CCN(CC)CCNC(=O)c1ccc(NC(=O)c2cccc(S(=O)(=O)N3c4ccccc4CC3C)c2)cc1 (stereo not drawn) returned HCV inh 11µM.
For COc1ccc(CN(C)Cc2c(O)ccc3ccccc23)cc1 the results were VACV mCherry inh inactive, VACV Venus inh inactive and HCV inh inactive.
O=C(c1cc(COc2c(F)cccc2F)on1)N(Cc1ccccc1)CC1CC1 was read as VACV mCherry inh inactive, VACV Venus inh inactive and HCV inh inconclusive.
Cc1ccc2ncc(C(=O)NCCc3ccc(S(N)(=O)=O)cc3)c(=O)n2c1 was read as VACV mCherry inh inactive[7.34 µM] and VACV Venus inh inactive[7.34 µM].
Screening CCOCCCNC(=O)C1CCC(CNS(=O)(=O)c2ccc(NC(C)=O)cc2)CC1 (stereo not drawn) returned VACV mCherry inh inactive and VACV Venus inh inactive.
`Cc1ccc(NC(=O)c2cccc(Oc3ccc([N+](=O)[O-])cc3)c2)c(C(=O)O)c1` gave HCV inh inactive.
Cc1ccc2cc(CNCc3cccc4ccccc34)c(N3CCC(O)CC3)nc2c1 was read as VACV mCherry inh inactive and VACV Venus inh inactive.
`CC(OC(=O)c1ccccc1NCCO)C(=O)Nc1ccc(S(=O)(=O)N2CCOCC2)cc1` (stereo not drawn) gave VACV mCherry inh inactive, VACV Venus inh inactive and HCV inh 8.9µM.
For CC(NC(=O)[C@H](C)NC(=O)[C@@H]1CSC2c3ccccc3C(=O)N21)c1ccccc1 (stereo partly drawn) the results were HCV inh inactive.
COc1ccc(-c2nc(CCl)cs2)cc1 was read as HCV inh inactive.
For O=C(c1ccccc1)C(CCc1ccccn1)CCc1ccccn1 the results were VACV mCherry inh inactive, VACV Venus inh inactive and HCV inh inactive.
Screening CSc1ncc2[nH]c(C(O)c3ccccc3)nc2n1 (stereo not drawn) returned VACV mCherry inh inactive, VACV Venus inh inactive and HCV inh inconclusive.
For CC(C)NC(=O)c1cnc(N2CCN(c3ccccn3)CC2)c2ccccc12 the results were VACV mCherry inh inactive, VACV Venus inh inactive and HCV inh inconclusive.
`CC1=C(CC(=O)O)c2cc(F)ccc2/C1=C/c1ccc(S(C)=O)cc1` (stereo not drawn) gave VACV mCherry inh inactive, VACV Venus inh inactive and HCV inh inactive.
Screening CCC1CCCCN1C(=O)C1CC(c2cc(Cl)c(OC)cc2OC)=NO1 (stereo not drawn) returned VACV mCherry inh inactive, VACV Venus inh inactive and HCV inh inactive.
`O=[N+]([O-])c1cccc(S(=O)(=O)N2CCN(c3nc(-c4cccs4)nc4ccccc34)CC2)c1` gave VACV mCherry inh inactive and VACV Venus inh inactive.
For Oc1ccc(C(c2nnnn2CCc2ccccc2)N2CCN(c3nc4ccccc4s3)CC2)cc1 (stereo not drawn) the results were VACV mCherry inh inactive, VACV Venus inh inactive and HCV inh 12.6µM.
Screening CCN(CC)C(=O)CSc1nc2cc3c(cc2c(=O)n1CCCCCC(=O)NCCc1ccc(OC)c(OC)c1)OCO3 returned VACV mCherry inh inactive and VACV Venus inh inactive.
`COc1cc(C(=O)Nc2ccc(NC(=O)C3CCCCC3)nc2)cc(OC)c1OC` gave VACV mCherry inh inactive, VACV Venus inh inactive and HCV inh inconclusive.
For Cc1nc(CNS(=O)(=O)c2ccc(F)cc2)cs1 the results were VACV mCherry inh inactive, VACV Venus inh inactive and HCV inh inactive.
`C=C[C@]1(C)C=C2CCC3[C@](C)(CCC[C@@]3(C)C(=O)O)C2CC1` (stereo partly drawn) gave VACV mCherry inh inactive, VACV Venus inh inactive and HCV inh 2.2µM.
`Cc1ccc(S(=O)(=O)Nc2c(C)cc([N+](=O)[O-])cc2C)cc1` gave VACV mCherry inh inactive, VACV Venus inh inactive and HCV inh inactive.
For Cn1c(=O)c2c(nc(Br)n2CC(=O)c2cccs2)n(C)c1=O the results were VACV Venus inh inactive and HCV inh inactive.
COc1ccc(NC(=O)COc2ccc(N(C)S(=O)(=O)c3ccc(C)cc3)cc2)cc1 was read as VACV mCherry inh inactive, VACV Venus inh inactive and HCV inh inconclusive.
`CN1C=C/C(=C\c2cc[n+](C)c3ccccc23)c2ccccc21` gave HCV inh 4.5µM.
For Cc1nc(N2CCCC2)c2c(C(=O)Nc3cccc(Cl)c3C)c(C)oc2n1 the results were VACV mCherry inh inactive and VACV Venus inh inactive.
`Cc1ccc(Nc2ccc(N3CCN(C(=O)c4ccc([N+](=O)[O-])cc4Cl)CC3)nn2)cc1` gave VACV mCherry inh inactive and VACV Venus inh inactive.
For COc1cc(OC)cc(C2=NCCN2)c1 the results were VACV mCherry inh inactive, VACV Venus inh inactive and HCV inh inactive.
For Cc1nn(-c2cccc(Cl)c2)c2nc(-c3ccncc3)cc(C(=O)N3CCOCC3)c12 the results were VACV mCherry inh inactive, VACV Venus inh inactive and HCV inh 7.94µM.
Screening Cn1c(SCC(=O)NCc2ccc3c(c2)OCO3)nc2scc(-c3cccs3)c2c1=O returned VACV mCherry inh inactive, VACV Venus inh inactive and HCV inh inconclusive.
For COc1ccccc1NC(=O)CC(c1ccc(OC(C)C)cc1)c1ccccc1OC (stereo not drawn) the results were VACV mCherry inh inactive, VACV Venus inh inactive and HCV inh 11.2µM.
Cc1ccc(S(=O)Cc2ccc(C(=O)NC3CCCCCC3)o2)cc1 (stereo not drawn) was read as VACV mCherry inh inactive and VACV Venus inh inactive.
Screening O=C(OCc1cccc(Cl)c1)c1cc([N+](=O)[O-])ccc1N1CCOCC1 returned VACV mCherry inh inconclusive, VACV Venus inh inconclusive and HCV inh 10µM.
For CC(=NNC(=S)N1CC2CCC(CC2)C1)c1ccncn1 the results were VACV mCherry inh 1.6µM, VACV Venus inh 6.3µM and HCV inh 0.32µM.
For COc1ccc(C(=O)Nc2cc3c(cc2OC)CCCC3)cc1Br the results were VACV mCherry inh inactive, VACV Venus inh inactive and HCV inh inconclusive.
For Cc1ccccc1-c1nc(CS(=O)(=O)CC(=O)NC2CCCCC2C)c(C)o1 (stereo not drawn) the results were VACV mCherry inh inactive, VACV Venus inh inactive and HCV inh inconclusive.
Screening Cc1ccc(-c2csc(=Nc3ccccc3)n2Cc2ccc3c(c2)OCO3)cc1C returned VACV mCherry inh inactive and VACV Venus inh inactive.
COc1ccc(CCCNC(=O)C2CCC(=O)N(CC3CCCCC3)C2)cc1 (stereo not drawn) was read as VACV mCherry inh inactive, VACV Venus inh inactive and HCV inh inactive.
`CCCCCCCn1ccc(=N)cc1` gave VACV Venus inh inconclusive and HCV inh 0.562µM.
`Cc1ccc(C)c(COC(=O)c2cc([N+](=O)[O-])ccc2N2CCOCC2)c1` gave VACV mCherry inh inconclusive, VACV Venus inh inactive and HCV inh 12.6µM.
Screening CCCn1c(=N)n(CC(=O)c2ccc([N+](=O)[O-])cc2)c2ccccc21 returned VACV mCherry inh inactive, VACV Venus inh inactive and HCV inh 13µM.
For Cc1nc2ccc(NC(=O)c3cccc(S(=O)(=O)N4CC(C)OC(C)C4)c3)cc2s1 (stereo not drawn) the results were VACV Venus inh inconclusive and HCV inh 2.82µM.
Cn1c(=O)c2c(nc(Sc3ncccn3)n2Cc2ccccc2Cl)n(C)c1=O was read as HCV inh inactive.
